In PubChem BioAssay (NCI) one finds growth inhibition data, which are given here for 37 molecules.

About 79,000 compounds went through this panel and 15% of them were active in at least one assay; those are over-represented in the sample as a whole. A number with no mark means an inactive call. Active and inactive are the calls of the source. No stated cut-off is given here; in the data, active means growth inhibition above about 70%; inactive means the rest.

Test [1] can be described thus: NCI Yeast Anticancer Drug Screen. Data for the rad50 strain (AID 155).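 Further: 0% = growth of vehicle-only cultures of the same strain.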 Conditions: S. cerevisiae rad50 strain growth inhibition; at 50.0 µM; active compounds read high. The procedure, abridged: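 Growth of the mutant yeast was measured after compound exposure and referenced to vehicle-treated cultures.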
Test [2] in a line: NCI Yeast Anticancer Drug Screen. Data for the mec2-1 strain (AID 157). The conditions noted are these: S. cerevisiae mec2-1 strain, at 50.0 µM, active compounds read high. In short, it runs like this:
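Compounds were applied to mec2-1 yeast cells. Their growth was then compared with that of vehicle-treated cultures to give growth inhibition.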

Test [3] can be described thus: NCI Yeast Anticancer Drug Screen. Data for the sgs1 mgt1 strain (AID 161).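 Further: 0% = growth of cultures given vehicle only.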 Conditions: S. cerevisiae sgs1 mgt1 strain, at 50.0 µM, active compounds read high. The procedure, abridged:
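Yeast cells carrying a defined DNA-repair defect were exposed to test compounds. Growth inhibition was measured relative to vehicle-treated controls.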

A short description of test [4]: NCI Yeast Anticancer Drug Screen. Data for the cln2 rad14 strain (AID 165).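 Further: 0% = growth equal to vehicle treated cultures.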 Conditions: S. cerevisiae cln2 rad14 strain, at 50.0 µM, active compounds read high. In short, it runs like this:
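Strain: cln2 rad14 yeast, altered in cell cycle control and DNA damage repair. Read-out: growth inhibition vs vehicle.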

A short description of test [5]: NCI Yeast Anticancer Drug Screen. Data for the bub3 strain (AID 167). The conditions noted are these: S. cerevisiae bub3 mutant strain, at 50.0 µM, active compounds read high. The procedure, abridged:
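Whole-cell yeast assay. The mutant strain was incubated with compounds, and growth inhibition was determined by comparison with vehicle-treated cells.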

A short description of test [6]: NCI Yeast Anticancer Drug Screen. Data for the mlh1 rad18 strain (AID 175). Conditions: S. cerevisiae mlh1 rad18 strain growth inhibition; at 50.0 µM; active compounds read high. In short, it runs like this: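 A repair-deficient yeast strain is exposed to test compound, and growth is scored relative to vehicle-treated controls.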

Take `CC(C)(C)c1cc(C(=O)Nc2cc(Br)c(Br)cc2S(N)(=O)=O)cc(C(C)(C)C)c1O`: the growth inhibition is 37% in test [1]; 7.8% in test [2]; 31.6% in test [3]; 25% in test [4]; 39.8% in test [5]; 37.9% in test [6].

Consider `CN(C)c1ccc(N=Nc2ccc(S(=O)(=O)O)cc2)cc1.CN(C)c1ccc(N=Nc2ccc(S(=O)(=O)O)cc2)cc1.[NH-]C1CCCCC1[NH-].[Pt+2]`, for which the growth inhibition in test [1] was 24.2%; in test [2], 7.1%; in test [3] it was 10.3%; in test [4] it was -9.15%; in test [5], 15.6%; in test [6], 3.55%.

As for `Nc1ncnc(N2CCOCC2)n1`, the growth inhibition in test [1] is -28.8%; in test [2], -41.3%; in test [3], -8.15%; in test [4] it was 0.95%; in test [5], -14.9%; in test [6] it was -8.3%.

For `COC(=O)c1[nH]c(=O)c(C#N)c(C(=O)OC)c1-c1ccc(F)cc1`, the growth inhibition was -4.55% in test [1]; -24.5% in test [2]; -15.4% in test [3]; -2% in test [4]; -21.2% in test [5]; -0.05% in test [6].

`O=C(NCC(O)CNC(=O)C(F)(F)F)C(F)(F)F`: the growth inhibition in test [1] was 5.2%; in test [2], 7.75%; in test [3], 8.75%; in test [4] it was 28.4%; in test [5], 14.4%; in test [6] it was -27.2%.

In the case of `CCCCCCCCCCCCOC(=S)CCl`, the growth inhibition in test [1] is -10.9%; in test [2], -10.7%; in test [3], 10.8%; in test [4], -18.9%; in test [5] it was 4.55%; in test [6], 14.7%.

For `CC1=C(CO)C(=O)O[C@@H]([C@@H](C)[C@H]2CC[C@H]3[C@@H]4C[C@@H](O)[C@@]5(O)CC=CC(=O)[C@]5(C)[C@H]4CC[C@]23C)C1`, the growth inhibition is -6.5% in test [1]; -7.15% in test [2]; -17.7% in test [3]; -9.55% in test [4]; -36.2% in test [5]; -77.1% in test [6].

For the molecule `O=C(Nc1ccccc1)Nc1cc(C(F)(F)F)ccc1Cl`, the growth inhibition is 36% in test [1]; 18.6% in test [2]; 4.15% in test [3]; -10.2% in test [4]; 2.95% in test [5]; -17.1% in test [6].

`COc1ccc(C2c3cc4c(cc3OC(N3CCOCC3)C2C)OCO4)c(OC)c1OC` (configuration not stated): the growth inhibition is 2.45% in test [1]; 5.4% in test [2]; 14% in test [3]; -1.1% in test [4]; 11.8% in test [5]; 21.7% in test [6].

As for `CCCCC(CC)(CO)CCC` (configuration not stated), the growth inhibition in test [1] was -8.75%; in test [2], -19%; in test [3] it was -13.7%; in test [4] it was 2.55%; in test [5] it was -9.45%; in test [6], 4%.

In the case of `COC(=O)Cc1cc(=O)c2cc(C)ccc2[nH]1`, the growth inhibition is 0.9% in test [1]; 3.6% in test [2]; -2.7% in test [3]; -29.6% in test [4]; -13.9% in test [5]; -1.15% in test [6].

Take `CCOC(=O)c1cc(C=O)nc2c(Cl)cc(Cl)cc12`: the growth inhibition is 18.7% in test [1]; 6.25% in test [2]; 22.4% in test [3]; 5.9% in test [4]; 3.8% in test [5]; 17.6% in test [6].

On to `COc1cc(CSCC(=O)O)ccc1O`, for which the growth inhibition was 8.95% in test [1]; 7.15% in test [2]; 10.3% in test [3]; -19.4% in test [4]; -19.6% in test [5]; -23.8% in test [6].

In the case of `O=C(Nc1cccc2c1C(=O)c1c(NC(=O)c3ccccc3)ccc(Nc3cccc4c3C(=O)c3ccccc3C4=O)c1C2=O)c1ccccc1`, the growth inhibition was 8.05% in test [1]; -2.65% in test [2]; 0.9% in test [3]; 10% in test [4]; 9.05% in test [5]; 3.45% in test [6].

Regarding `CO/N=C(\C([O-])=N\[n+]1cnn(CC(=O)OC(C)(C)C)c1)c1csc(NC(c2ccccc2)(c2ccccc2)c2ccccc2)n1`, the growth inhibition in test [1] is 39.5%; in test [2], 0.75%; in test [3], 11.1%; in test [4], 8.3%; in test [5], 15.3%; in test [6], -10.1%.

As for `Cc1c([N+](=O)[O-])ccc2c(NCCCN(C)C)ccnc12`, the growth inhibition was -2.5% in test [1]; -5.65% in test [2]; -5.35% in test [3]; -6.4% in test [4]; -14.3% in test [5]; -36.4% in test [6].

`CCOC(=O)c1cc(OC(C)=O)c2ccccc2c1`: the growth inhibition was 26.9% in test [1]; 9.2% in test [2]; 41.5% in test [3]; 15.8% in test [4]; 61.5% in test [5]; 41.5% in test [6].

On to `O=C(NC1C2CC3CC(C2)CC1C3)c1ccncn1` (configuration not stated), for which the growth inhibition was 25.1% in test [1]; 4.75% in test [2]; 17.8% in test [3]; 38% in test [4]; 13.2% in test [5]; 26.2% in test [6].

For `[CH2+][B-]1(C)n2cc(Br)c[n+]2[B-](C)(C)[n+]2cc(Br)cn21`, the growth inhibition in test [1] was 16.2%; in test [2], 16.8%; in test [3], 8.05%; in test [4] it was 9.8%; in test [5], 7.1%; in test [6], 22.6%.

In the case of `CCOP(=O)(OCC)OCCCCn1cnc2c1c(=O)n(C)c(=O)n2C`, the growth inhibition is -32% in test [1]; -9.4% in test [2]; -15.7% in test [3]; -38% in test [4]; -2.65% in test [5]; -3.1% in test [6].

As to `NC1=NN(c2ccccc2)C(=O)C1/C(=N\NC(=O)c1cc2ccccc2cc1O)C(=O)Nc1ccc(Cl)cc1` (configuration not stated), the growth inhibition in test [1] was 40.5%; in test [2] it was 21.9%; in test [3], -7.4%; in test [4] it was 24.8%; in test [5], 22.8%; in test [6] it was 49.5%.

For the molecule `CNC(=S)Nc1cccc(C)c1`, the growth inhibition is -3.1% in test [1]; 2.65% in test [2]; 4.55% in test [3]; -8.55% in test [4]; -10.4% in test [5]; 4.05% in test [6].

Turning to `Oc1[nH]c2ccccc2c1N=NC1=NCCCCN1`, the growth inhibition is -33.2% in test [1]; -36.5% in test [2]; -6.65% in test [3]; 15.7% in test [4]; -3.35% in test [5]; -14.7% in test [6].

Turning to `CCC1([N+](=O)[O-])COC2(CCCCC2)OC1`, the growth inhibition was 6.95% in test [1]; 23.7% in test [2]; -11.4% in test [3]; -1.35% in test [4]; 13.6% in test [5]; -13.1% in test [6].

On to `Cn1c(N)cc(=O)n(C)c1=O`, for which the growth inhibition in test [1] is 22.6%; in test [2], 3.95%; in test [3] it was 18%; in test [4], 0.1%; in test [5] it was 17.5%; in test [6] it was 27%.

For the molecule `O=C1c2ccccc2-c2ccc([N+](=O)[O-])cc21`, the growth inhibition in test [1] is 35.6%; in test [2], 5.8%; in test [3] it was -0.3%; in test [4], 8.65%; in test [5], -1.3%; in test [6] it was -2.85%.

On to `C=CC(C)C1C(C)C(Cl)CC(Cl)C1OC(=O)c1ccccc1` (configuration not stated), for which the growth inhibition in test [1] is 14.1%; in test [2], -0.65%; in test [3], 10.7%; in test [4], -2.3%; in test [5], 17.8%; in test [6], -11.3%.

As for `O=C(c1cccnc1)c1cc(-c2ccccn2)c(=O)n2ccccc12`, the growth inhibition in test [1] was 0.7%; in test [2], 1.95%; in test [3], -13.6%; in test [4], -1.05%; in test [5], -15.8%; in test [6] it was -36.6%.

For the molecule `COc1cc(C(=O)O)cc(OC)n1`, the growth inhibition in test [1] was 10.8%; in test [2], 4.15%; in test [3], -6.6%; in test [4], -36.4%; in test [5], -16.9%; in test [6] it was 8.25%.

Regarding `CCOC(=O)c1nnsc1NC(=O)Nc1ccc(Cl)cc1`, the growth inhibition was -5.05% in test [1]; -21.2% in test [2]; -3.4% in test [3]; -6.55% in test [4]; -44.9% in test [5]; 10.6% in test [6].

As for `O=c1c2cnccc2cc2n1CCc1c-2[nH]c2ccccc12`, the growth inhibition in test [1] is 88.4% (active); in test [2], 89.3% (active); in test [3] it was 88.8% (active); in test [4], 90.2% (active); in test [5] it was 69.8%; in test [6] it was 86.4% (active).

As for `CC(=O)CC(=O)Nc1ccc(Cc2ccc(Br)cc2)cc1`, the growth inhibition is 23.7% in test [1]; -5.55% in test [2]; 9.55% in test [3]; 18.5% in test [4]; 4.15% in test [5]; 18.9% in test [6].

Regarding `CO[Si](CCCN)(OC)OC`, the growth inhibition was -0.65% in test [1]; -44.8% in test [2]; -13.4% in test [3]; -8.7% in test [4]; 11.8% in test [5]; 35.9% in test [6].

Turning to `CCOc1ncc(C(O)c2ccc(C)cc2)c(OCC)n1` (configuration not stated), the growth inhibition is -1.05% in test [1]; -11.1% in test [2]; -3.75% in test [3]; -52.6% in test [4]; 1.4% in test [5]; -9.8% in test [6].

Consider `NC(CC(F)(F)F)C(=O)O` (configuration not stated), for which the growth inhibition in test [1] is 22.9%; in test [2], 4.2%; in test [3], 16.7%; in test [4] it was 31.3%; in test [5], -2.65%; in test [6], 11.9%.

For `Cc1nc2ccc(S(=O)(=O)Nc3ccccn3)cc2c(=O)n1NS(=O)(=O)c1ccccn1`, the growth inhibition in test [1] is 42.6%; in test [2], 12.1%; in test [3] it was 12%; in test [4], 22.8%; in test [5] it was -14.2%; in test [6] it was 26.4%.

Regarding `CCN(CC)CCNCc1c[nH]c(=S)[nH]c1=O`, the growth inhibition is -7.25% in test [1]; -1% in test [2]; -19.4% in test [3]; -1.05% in test [4]; 1.35% in test [5]; -9.45% in test [6].
